An excerpt weighted towards active compounds, which were near 3.4% of everything screened.
FBW7 activator = activators of human E3 ligase FBW7. AlphaScreen FBW7–phospho-cyclin E peptide binding, activator screen. normalized activity (activation), % at 26.1 µM. 650,000 compounds, 0.13% hits; in the data active = normalized activity above about 1.9%;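 also: purified mutant Fbw7 with reduced substrate affinity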
Target sequence (Q969H0 whole entry, looked up): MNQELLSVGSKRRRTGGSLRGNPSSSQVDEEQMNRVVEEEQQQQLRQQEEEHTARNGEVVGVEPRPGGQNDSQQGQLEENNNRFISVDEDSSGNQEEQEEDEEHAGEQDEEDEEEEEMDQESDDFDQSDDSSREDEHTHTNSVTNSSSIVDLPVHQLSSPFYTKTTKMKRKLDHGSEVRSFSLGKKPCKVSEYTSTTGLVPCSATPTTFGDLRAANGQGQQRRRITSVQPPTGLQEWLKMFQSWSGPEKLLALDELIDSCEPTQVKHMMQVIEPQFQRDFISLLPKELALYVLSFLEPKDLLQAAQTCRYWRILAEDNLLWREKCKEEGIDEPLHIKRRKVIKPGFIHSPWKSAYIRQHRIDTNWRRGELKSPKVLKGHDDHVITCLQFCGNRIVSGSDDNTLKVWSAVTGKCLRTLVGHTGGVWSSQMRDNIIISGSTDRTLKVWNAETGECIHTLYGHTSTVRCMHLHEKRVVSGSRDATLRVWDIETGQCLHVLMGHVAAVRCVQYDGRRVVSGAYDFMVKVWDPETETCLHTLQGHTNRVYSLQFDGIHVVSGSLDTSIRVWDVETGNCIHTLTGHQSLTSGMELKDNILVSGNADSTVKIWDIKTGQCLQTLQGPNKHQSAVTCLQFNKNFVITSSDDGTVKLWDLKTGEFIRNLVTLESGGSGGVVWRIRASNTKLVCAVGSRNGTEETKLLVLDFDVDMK
TEAD-YAP block = TEAD-YAP interaction inhibition; 640,000 compounds, 1.4% hits; inhibition, % at 9.12 µM; HEK-TIYL cells, TEAD-Gal4/YAP UAS-luciferase luminescence; in the data active = inhibition above about 32%;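 also: 0% = median of test compound wells and 100% = reference inhibitor wells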
MITF inh = inhibitors of human MITF; AlphaScreen MITF homodimerization, bead proximity signal; inhibition, % at 2.6 µM; 650,000 compounds, 0.91% hits; AID 1259374; in the data active = inhibition above about 50%;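 also: 0% = vehicle wells with protein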
GPR151 ag = human GPR151 activation. activation, % at 11.2 µM. 650,000 compounds, 1% hits. AID 1508602. PathHunter beta-arrestin GPR151 cells, luminescence. Q8TDV0; in the data active = activation above about 4.9%;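 also: 0% = median of compound wells and 100% = cells with positive control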
GPR151 conf act = confirmation of human GPR151 activators | 6,700 tested, under 10 active | GPR151 PathHunter beta-arrestin cells, luminescence, 90 min; % of EA-reagent control over plate median | shares compounds with GPR151 ag | AID 1508609 | activation, % at 11.2 µM;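 active = mean percent activation across replicates above the confirmation screen cutoff of 4.91%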
GPR119 ag = GPR119 activation, counter-screen for GPR151 activators. shares compounds with GPR151 ag. GPR119 PathHunter beta-arrestin cells, luminescence, 90 min; 0 = compound-well median, 100 = enzyme-acceptor control. activation, % at 11.2 µM. 6,700 compounds, 0.3% hits. AID 1508611;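 active = mean percent activation in the counterscreen above 29.09%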;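 also: counterscreen on off-target GPR119 to flag nonselective hits from the GPR151 activator screen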
The depositor's hits bear a star; · = no result shown; ! = not confirmed by another sample.

SMILES | FBW7 activator | TEAD-YAP block | MITF inh | GPR151 ag | GPR151 conf act | GPR119 ag
COc1ccc(-c2cc(C(F)(F)F)n3nc(C(=O)NCc4cccs4)cc3n2)cc1OC | 0 | -1 | 0 | 7.2* | 0 | 12
Nc1nc(SCc2cc([N+](=O)[O-])cc3c2OCOC3)n[nH]1 | 0 | -9 | -3 | 0 | · | ·
CCN1CCN(C(c2nnnn2CCOC)C(C)C)CC1 (configuration not stated) | 0 | 13 | 20 | 0 | · | ·
CCN(c1ccccc1)S(=O)(=O)c1nnc(NC(=O)c2ccccc2OC)s1 | 0 | 3 | -9 | 5.0* | 1 | 5
COc1ccc(CCN2C(=O)CC(C(=O)Nc3ccc(F)cc3)SC2=Nc2ccc(Cl)cc2)cc1OC (configuration not stated) | 0 | 3 | 15 | 1 | · | ·
CCCc1ncc(CN2CCC(C(=O)Nc3ccc(Oc4cccnc4)cc3)CC2)cn1 | 2 | 22 | -5 | -1 | · | ·
Cc1ccc(C(=O)c2ccccc2)cc1[N+](=O)[O-] | 0 | 3 | 12 | 8.7* | -1 | -1
COCC(=O)NC(CC(C)C)c1nnc2n1CCN(Cc1cccc(C)c1)CC2 (configuration not stated) | 0 | 10 | 5 | 2 | · | ·
CN1CCN(C(c2ccccc2)c2ccc(Cl)cc2)CC1 (configuration not stated) | 0 | -4 | 11 | 6.4*! | 0 | -5
Cc1ccc(-c2nc3cc(Cl)ccc3o2)cc1NC(=O)c1ccc2ccccc2c1 | 0 | 4 | 14 | 0 | · | ·
CC(C)c1ccc(N2CC(O)=C(c3nc4ccccc4[nH]3)C2=N)cc1 | 0 | -9 | 10 | 7.9* | 0 | -2
c1ccc(-c2ccccn2)nc1 | 0 | -7 | -14 | -1 | · | ·
CCOC(=O)C1=C(C)N=C2SCC(=O)N2C1c1cccc2ccccc12 (configuration not stated) | 1 | -5 | -10 | 7.6* | -1 | -6
O=C(O)c1cc(C23CC4CC(CC(C4)C2)C3)ccc1O | 0 | 6 | -10 | 14* | 0 | -3
Cc1cccc(-n2ccnc2SCC(=O)Nc2ccc(F)cc2F)c1C | 0 | -5 | -4 | 9.3* | 0 | -4
O=C(Oc1ccc([N+](=O)[O-])cc1)c1cccc(N2C(=O)C3C4CCC(C4)C3C2=O)c1 (configuration not stated) | 0 | 5 | -2 | 2 | · | ·
CC(C)C(c1nnnn1C1CCCCC1)N1CCC(C(N)=O)CC1 (configuration not stated) | 0 | 9 | 4 | 1 | · | ·
CC(C)c1ccc(-c2csc(NC(=O)c3cc(Cl)cc(Cl)c3)n2)cc1 | 0 | 0 | -9 | -1 | · | ·
CCSc1ccccc1C(=O)Nc1nc(C)c2cc3c(cc2n1)OCO3 | 0 | -16 | 3 | -2 | · | ·
CCCCNC(=O)c1ccc2c(c1)NC(=O)C(CS(=O)(=O)Cc1ccc(F)cc1)N2 (configuration not stated) | 1 | 14 | 6 | 0 | · | ·
COc1cccc(CNc2nn[nH]n2)c1OC | 0 | 8 | 12 | 8.4* | -1 | -7
CCOC(=O)COc1ccc(S(=O)(=O)Nc2ccc(C(=O)OCC)cc2)cc1 | 0 | 0 | -7 | 5.0* | -1 | 3
COc1cc(/C=C2\SC(NC(C)=O)=NC2=O)cc(OC)c1OC | 0 | -7 | -13 | -1 | · | ·
COc1ccc(CCN2C(=O)CC(Cc3ccc(Br)cc3)C2=O)cc1OC (configuration not stated) | 0 | -4 | 0 | 5.6* | -1 | -7
CC(=O)N1c2ccc(C)cc2-c2ccccc2S1(=O)=O | 0 | -4 | -5 | 2 | · | ·
SMILES | FBW7 activator | TEAD-YAP block | MITF inh | GPR151 ag | GPR151 conf act | GPR119 ag
CSc1ncc(CN2CCN(C3CCCC3)C(CCO)C2)cn1 (configuration not stated) | 0 | 3 | -1 | 9.7* | 0 | 0
CCCCSc1nc2c(sc(=S)n2-c2ccc(OCC)cc2)c(=O)n1-c1ccccc1 | 0 | 4 | 2 | -1 | · | ·
CCOC(=O)c1ccc(NC(=O)COc2cc(Br)c(C=O)cc2OC)cc1 | 0 | 13 | -5 | -1 | · | ·
CCOc1cccc(C2CC(c3cccc(Br)c3)=NC(c3ccc(C)cc3C)N2)c1O (configuration not stated) | 0 | -13 | 4 | 1 | · | ·
C/C(=N\Nc1ccc(C(F)(F)F)cn1)c1ccncc1 | 0 | -28 | -5 | 6.4* | 0 | -8
C=CC[C@@H]1CC=C[C@@H](C)N1C(=O)c1ccc(OC2CCN(Cc3ccccn3)CC2)cc1 | 0 | 6 | 0 | 0 | · | ·
CN1C(=O)/C(=C\c2cccc3ccccc23)SC1=S | 0 | 9 | -2 | 1 | · | ·

Source: PubChem (The Scripps Research Institute Molecular Screening Center)
